Test [1] addresses rat Opioid Receptor, Non-selective Sodium (Na+) Binding, Oprm1 (gene 25601) (UniProt P33535). In words: NVS_GPCR_rOpiate_NonSelectiveNa: NovaScreen (NVS) G Protein-Coupled Receptor Assay for rat Opioid Receptor, Non-selective Sodium (Na+) Binding (AID 2283311). In a few lines:
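Rat forebrain membranes, radioligand displacement with filter scintillation counting, 1.5 h incubation. Screened in duplicate at 25 µM; hits then run in concentration-response up to 50 µM; loss of binding fitted versus DMSO.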

In test [2] the target is rat Gamma-Aminobutyric Acid Type A Receptor, Non-Selective (GABAR-NonSelective), Gabra1 (gene 29705) (UniProt P62813). In words: NVS_LGIC_rGABAR_NonSelective: NovaScreen (NVS) Ligand-Gated Ion Channel Assay for rat Gamma-Aminobutyric Acid Type A Receptor, Non-Selective (GABAR-NonSelective) (AID 2283326). In a few lines: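 Radioligand displacement on rat whole-brain extract, 1 h, filter scintillation readout; signal loss fitted versus DMSO. Primary screen in duplicate at 25 uM; hits (e.g. ≥30% inhibition) retested in concentration-response up to 50 uM.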
rat Gamma-Aminobutyric Acid Type A Receptor, Non-Selective (GABAR-NonSelective), Gabra1 (gene 29705), sequence (P62813 whole entry, looked up): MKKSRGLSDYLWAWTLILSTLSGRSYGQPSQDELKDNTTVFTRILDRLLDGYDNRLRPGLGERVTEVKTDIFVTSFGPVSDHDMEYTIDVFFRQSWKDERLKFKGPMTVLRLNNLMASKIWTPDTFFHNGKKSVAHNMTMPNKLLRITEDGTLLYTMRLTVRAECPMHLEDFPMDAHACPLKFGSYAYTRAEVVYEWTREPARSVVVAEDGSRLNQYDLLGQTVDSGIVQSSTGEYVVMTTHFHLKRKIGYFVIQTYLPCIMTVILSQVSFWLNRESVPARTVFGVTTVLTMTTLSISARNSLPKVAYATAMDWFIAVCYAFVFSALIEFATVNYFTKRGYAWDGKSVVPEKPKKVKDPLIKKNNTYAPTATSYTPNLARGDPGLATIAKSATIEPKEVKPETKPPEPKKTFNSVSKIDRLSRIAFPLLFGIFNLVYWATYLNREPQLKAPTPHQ

Another test deals with Adra2b (gene 24174) (UniProt P19328). Put plainly: NVS_GPCR_rmAdra2B: NovaScreen (NVS) G Protein-Coupled Receptor Assay for hybird cells Adrenergic, Alpha 2B Receptor (Adra2B) (AID 2283306). In a few lines: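 Radioligand filter-binding assay on membrane proteins from neuroglioma/blastoma hybrid cells (rodent), 1 h after dosing; scintillation counting, loss of signal vs DMSO. Primary screen in duplicate at 25 uM, actives then run in concentration series.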
Adra2b (gene 24174), sequence (P19328 whole entry, looked up): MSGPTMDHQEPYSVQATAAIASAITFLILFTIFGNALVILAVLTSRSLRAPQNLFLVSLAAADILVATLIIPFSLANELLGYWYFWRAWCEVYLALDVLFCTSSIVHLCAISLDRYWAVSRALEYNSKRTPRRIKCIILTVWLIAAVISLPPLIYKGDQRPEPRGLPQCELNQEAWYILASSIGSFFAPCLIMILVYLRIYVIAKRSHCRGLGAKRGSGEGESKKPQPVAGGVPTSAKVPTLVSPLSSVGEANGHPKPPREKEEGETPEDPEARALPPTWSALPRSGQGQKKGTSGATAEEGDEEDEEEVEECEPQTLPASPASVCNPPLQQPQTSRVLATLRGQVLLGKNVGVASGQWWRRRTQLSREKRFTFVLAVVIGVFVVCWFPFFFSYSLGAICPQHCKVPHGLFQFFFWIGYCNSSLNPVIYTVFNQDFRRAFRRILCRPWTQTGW

For test [3], the target named is rat Somatostatin Receptor (SST), Sstr1 (gene 25033) (UniProt P28646). Put plainly: NVS_GPCR_rSST: NovaScreen (NVS) G Protein-Coupled Receptor Assay for rat Somatostatin Receptor (SST) (AID 2283314). In a few lines: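 Rat forebrain membranes; radioligand displacement read by filter-based scintillation counting 1 h after dosing. Primary screen in duplicate at 25 uM. Actives (e.g., 30% inhibition) were rerun as concentration-response to 50 uM max and fitted against DMSO.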
rat Somatostatin Receptor (SST), Sstr1 (gene 25033), sequence (P28646 whole entry, looked up): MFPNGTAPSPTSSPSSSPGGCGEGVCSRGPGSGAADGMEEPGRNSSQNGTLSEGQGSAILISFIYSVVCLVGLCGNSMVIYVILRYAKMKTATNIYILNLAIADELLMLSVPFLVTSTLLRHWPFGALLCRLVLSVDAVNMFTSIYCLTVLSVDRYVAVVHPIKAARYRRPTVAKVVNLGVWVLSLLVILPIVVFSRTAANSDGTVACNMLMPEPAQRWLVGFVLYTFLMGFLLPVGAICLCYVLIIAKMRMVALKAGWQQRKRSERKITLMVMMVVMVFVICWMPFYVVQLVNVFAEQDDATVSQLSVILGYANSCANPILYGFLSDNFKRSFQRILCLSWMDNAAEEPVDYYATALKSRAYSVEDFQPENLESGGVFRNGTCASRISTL

The target in test [4] is rat Neonicotinoid receptor (NNR), Chrna7 (gene 25302) (UniProt Q05941). Put plainly: NVS_LGIC_rNNR_BungSens: NovaScreen (NVS) Ligand-Gated Ion Channel Assay for rat Neonicotinoid receptor (NNR) (AID 2283315). The essentials: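 Radioligand displacement binding on rat cortical membranes, 2.5 h incubation, filtration and scintillation counting. Loss of specific binding fitted relative to DMSO.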
rat Neonicotinoid receptor (NNR), Chrna7 (gene 25302), sequence (Q05941 whole entry, looked up): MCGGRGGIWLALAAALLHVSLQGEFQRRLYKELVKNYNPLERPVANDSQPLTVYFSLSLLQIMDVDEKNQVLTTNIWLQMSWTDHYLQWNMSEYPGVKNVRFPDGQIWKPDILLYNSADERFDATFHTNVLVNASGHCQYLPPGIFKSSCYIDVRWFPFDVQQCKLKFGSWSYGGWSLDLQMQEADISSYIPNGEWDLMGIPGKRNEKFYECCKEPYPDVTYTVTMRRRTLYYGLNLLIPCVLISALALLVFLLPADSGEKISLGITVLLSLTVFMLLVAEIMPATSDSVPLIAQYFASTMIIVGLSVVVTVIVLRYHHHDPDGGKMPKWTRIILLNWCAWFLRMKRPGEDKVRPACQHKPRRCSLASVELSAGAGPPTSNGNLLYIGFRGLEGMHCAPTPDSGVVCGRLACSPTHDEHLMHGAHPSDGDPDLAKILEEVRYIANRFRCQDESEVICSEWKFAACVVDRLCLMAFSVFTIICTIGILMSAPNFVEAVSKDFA

Test [5] concerns the target rat Opioid Receptor, Non-selective Binding, Oprm1 (gene 25601) (UniProt P33535). In words: NVS_GPCR_rOpiate_NonSelective: NovaScreen (NVS) G Protein-Coupled Receptor Assay for rat Opioid Receptor, Non-selective Binding (AID 2283318). In a few lines: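 Rat forebrain membranes, cell-free radioligand binding with filter-based scintillation counting, read 1.5 h after dosing. Primary screen in duplicate at 25 uM; actives retested in concentration series. Loss of signal versus DMSO baseline scored.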

Test [6] is described as follows: NVS_IC_rCaDHPRCh_L: NovaScreen (NVS) Ion Channel Assay for rat Calcium Channel, Type L, Dihydropyridine Site (CaDHPRCh_L) (AID 2283320). The essentials: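 Radioligand binding to dihydropyridine site on rat cortical membranes, filter-based scintillation counting, 1 h after dosing. Screened in duplicate at 25 uM; actives rerun in concentration-response up to 50 uM. Loss of signal versus DMSO baseline.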

In test [7] the target is Sodium channel protein type 1 subunit alpha (Rattus norvegicus) (UniProt P04774). In words: NVS_IC_rNaCh_site2: NovaScreen (NVS) Ion Channel Assay for rat Sodium Channel, Site 2 (NaCh) (AID 2283322).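 Note: hit means loss of radioligand binding signal relative to DMSO so AC50 marks displacement.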 The essentials: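 Membranes: rat forebrain. Format: competitive radioligand displacement, filter separation, scintillation readout, 1 h exposure. Primary screen in duplicate at 25 uM; actives retested in concentration series.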

Test [8] has as its target bovine Gamma-Aminobutyric Acid Type A Receptor BDZ, alpha 5 site (GABARa5), GABRA5 (gene 523515) (UniProt Q08E50). Put plainly: NVS_LGIC_bGABARa5: NovaScreen (NVS) Ligand-Gated Ion Channel Assay for bovine Gamma-Aminobutyric Acid Type A Receptor BDZ, alpha 5 site (GABARa5) (AID 2283323). In a few lines: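 Radioligand competitive displacement binding on bovine hippocampal membranes, read 1 hr after dosing by filter-based scintillation counting. Primary screen at 25 uM in duplicate; actives (e.g. ≥30% inhibition) then run in concentration-response up to 50 uM.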

Test [9] deals with rat Glutamate, AMPA Site (AMPA), Gria1 (gene 50592) (UniProt P19490). In words: NVS_LGIC_rAMPA: NovaScreen (NVS) Ligand-Gated Ion Channel Assay for rat Glutamate, AMPA Site (AMPA) (AID 2283324). The essentials:
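Rat forebrain membranes; radioligand binding read 1 h after dosing by filtration and scintillation counting. Duplicate single-point screen at 25 uM, then concentration-response to 50 uM for threshold hits (e.g. 30% inhibition); loss of signal vs DMSO.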

The target in test [10] is human Constitutive Androstane Receptor (CAR), NR1I3 (gene 9970) (UniProt Q14994). Put plainly: NVS_NR_hCAR_Agonist: NovaScreen (NVS) Nuclear Receptor Binding Assay for human Constitutive Androstane Receptor Agonism (CAR) (AID 2283328). In a few lines:
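Cell-free TR-FRET binding readout with extracted human CAR protein, read 1 h after dosing. Gain of signal fitted against DMSO baseline. Single-concentration duplicates at 25 uM, then concentration-response up to 50 uM for actives.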

Test [11] addresses rat Neurokinin-3 Receptor (NK3), Tacr3 (gene 24808) (UniProt P16177). In words: NVS_GPCR_rNK3: NovaScreen (NVS) G Protein-Coupled Receptor Assay for rat Neurokinin-3 Receptor (NK3) (AID 2283310). The essentials: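 Rat cortical membranes; radioligand binding with filtration and scintillation counting, 2 h after dosing. Primary screen in duplicate at 25 uM, then concentration-response up to 50 uM; loss of binding signal relative to DMSO.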

In test [12] the target is rat Thyrotropin Releasing Hormone Receptor (TRH), Trhr (gene 25570) (UniProt Q01717). Put plainly: NVS_GPCR_rTRH: NovaScreen (NVS) G Protein-Coupled Receptor Assay for rat Thyrotropin Releasing Hormone Receptor (TRH) (AID 2283329).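 Note: hit means lower bound tracer signal versus DMSO baseline.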 In a few lines:
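Rat forebrain membranes; radioligand displacement at TRH receptor by filter-based scintillation counting, read 4 h after dosing. Duplicate single-point screen at 25 uM, actives rerun in concentration series; loss of signal relative to DMSO.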

The next test deals with NCBI gene 24521. Put plainly: NVS_IC_rKATPCh: NovaScreen (NVS) Ion Channel Assay for rat Potassium Channel, ATP-Sensitive (KATPCh) (AID 2283319). In a few lines:
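Rat cortical membranes; radioligand binding at ATP-sensitive K channel site, filter-based scintillation counting 2 h after dosing. Single-point duplicate screen at 25 uM, hits rerun in concentration-response up to 50 uM; loss of signal versus DMSO.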

Test [13] addresses human Serotonin, 5-Hydroxytryptamine Receptor 3 (5HT3), HTR3A (gene 3359) (UniProt P46098). In words: NVS_LGIC_h5HT3: NovaScreen (NVS) Ligand-Gated Ion Channel Assay for human Serotonin, 5-Hydroxytryptamine Receptor 3 (5HT3) (AID 2283325). The essentials: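 Radioligand displacement binding to human 5-HT3 from HEK293 membranes, read by filter-based scintillation counting after 1 h. Screen at 25 uM in duplicate; chemicals passing threshold were retested in concentration-response up to 50 uM.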

In test [14] the target is rat Vasopressin 1 Receptor (V1), Avpr1a (gene 25107) (UniProt P30560). In words: NVS_GPCR_rV1: NovaScreen (NVS) G Protein-Coupled Receptor Assay for rat Vasopressin 1 Receptor (V1) (AID 2283316). In a few lines:
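Radioligand binding on rat liver membranes, 1.5 h incubation, filter-based scintillation counting. Single 25 uM screen in duplicate; chemicals meeting threshold (e.g. 30% inhibition) run in concentration-response up to 50 uM.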

The target of test [15] is rat Glutamate, NMDA Agonist Site (GluNMDA), Grin1 (gene 24408) (UniProt P35439). In words: NVS_LGIC_rGluNMDA_Agonist: NovaScreen (NVS) Ligand-Gated Ion Channel Assay for rat Glutamate, NMDA Agonist Site (GluNMDA) (AID 2283327). In a few lines: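 Rat forebrain membranes, radioligand binding in the agonist-site protocol; 1 h after dosing; filter-based scintillation counting. Single-concentration duplicate screen at 25 uM, then concentration-response up to 50 uM for actives; gain-of-signal vs DMSO.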

Test [16] has as its target rat Glutamate Metabotropic Receptor 5 (MGluR5), Grm5 (gene 24418) (UniProt P31424). In words: NVS_GPCR_rmMGluR5: NovaScreen (NVS) G Protein-Coupled Receptor Assay for rat Glutamate Metabotropic Receptor 5 (MGluR5) (AID 2283307). The essentials: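 Rat whole-brain membrane preparation; filter-based radioligand binding read by scintillation counting, 1.5 h after dosing. Single-point screen at 25 uM in duplicate; hits over threshold (e.g. 30% inhibition) retested in concentration-response up to 50 uM; loss of signal vs DMSO.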

Test [17] has as its target rat Neurokinin-1 Receptor (NK1), Tacr1 (gene 24807) (UniProt P14600). Put plainly: NVS_GPCR_rNK1: NovaScreen (NVS) G Protein-Coupled Receptor Assay for rat Neurokinin-1 Receptor (NK1) (AID 2283309). In a few lines: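 Rat submaxillary gland membranes; radioligand displacement read by filter-based scintillation counting after 1 h. Primary screen in duplicate at 25 uM; actives retested in concentration series; loss of binding fitted versus DMSO.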

Inconclusive results are not listed. Activity calls are given as the source filed them. Rule for the calls: active = hit-call score of the fitted dose curve at least 0.9, where 1 is the maximum; inconclusive = response in the unintended direction; inactive = score below 0.9.

rat Glutamate, AMPA Site (AMPA), Gria1 (gene 50592), sequence (P19490 whole entry, looked up): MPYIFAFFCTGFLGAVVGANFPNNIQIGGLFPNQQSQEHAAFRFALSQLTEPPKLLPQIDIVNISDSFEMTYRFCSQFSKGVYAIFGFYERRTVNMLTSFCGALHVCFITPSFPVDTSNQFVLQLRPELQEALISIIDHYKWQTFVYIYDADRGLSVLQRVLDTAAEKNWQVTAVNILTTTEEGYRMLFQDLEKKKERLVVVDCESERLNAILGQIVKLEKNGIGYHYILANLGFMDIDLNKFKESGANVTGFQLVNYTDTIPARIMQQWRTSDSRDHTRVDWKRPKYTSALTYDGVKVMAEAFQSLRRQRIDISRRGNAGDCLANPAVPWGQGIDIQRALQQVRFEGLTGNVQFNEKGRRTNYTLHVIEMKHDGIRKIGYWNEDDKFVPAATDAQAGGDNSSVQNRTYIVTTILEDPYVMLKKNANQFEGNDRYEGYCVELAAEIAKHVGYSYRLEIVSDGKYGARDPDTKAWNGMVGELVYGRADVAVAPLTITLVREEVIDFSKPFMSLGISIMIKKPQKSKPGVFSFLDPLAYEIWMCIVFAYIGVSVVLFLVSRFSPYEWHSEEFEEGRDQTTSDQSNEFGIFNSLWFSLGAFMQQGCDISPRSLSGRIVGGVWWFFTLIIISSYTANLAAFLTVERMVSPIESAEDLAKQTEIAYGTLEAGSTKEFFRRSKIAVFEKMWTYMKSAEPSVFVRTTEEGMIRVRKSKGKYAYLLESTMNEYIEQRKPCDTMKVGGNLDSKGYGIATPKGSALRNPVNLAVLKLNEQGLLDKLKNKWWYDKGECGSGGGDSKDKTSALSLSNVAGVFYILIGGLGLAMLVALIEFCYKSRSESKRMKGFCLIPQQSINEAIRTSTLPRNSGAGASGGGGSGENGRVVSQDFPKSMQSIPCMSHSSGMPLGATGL
rat Opioid Receptor, Non-selective Binding, Oprm1 (gene 25601), sequence (P33535 whole entry, looked up): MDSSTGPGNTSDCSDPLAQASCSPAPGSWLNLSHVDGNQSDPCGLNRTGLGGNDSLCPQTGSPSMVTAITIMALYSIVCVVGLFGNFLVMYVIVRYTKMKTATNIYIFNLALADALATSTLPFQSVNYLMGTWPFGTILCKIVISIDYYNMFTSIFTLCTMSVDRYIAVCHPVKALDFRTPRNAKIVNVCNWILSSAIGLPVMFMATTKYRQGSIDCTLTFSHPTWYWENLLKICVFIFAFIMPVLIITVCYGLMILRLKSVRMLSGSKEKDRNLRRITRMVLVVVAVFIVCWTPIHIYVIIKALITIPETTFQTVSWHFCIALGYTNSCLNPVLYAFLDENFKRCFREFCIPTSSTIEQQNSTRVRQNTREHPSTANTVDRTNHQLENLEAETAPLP
rat Opioid Receptor, Non-selective Sodium (Na+) Binding, Oprm1 (gene 25601), sequence (P33535 whole entry, looked up): as above
rat Neurokinin-3 Receptor (NK3), Tacr3 (gene 24808), sequence (P16177 whole entry, looked up): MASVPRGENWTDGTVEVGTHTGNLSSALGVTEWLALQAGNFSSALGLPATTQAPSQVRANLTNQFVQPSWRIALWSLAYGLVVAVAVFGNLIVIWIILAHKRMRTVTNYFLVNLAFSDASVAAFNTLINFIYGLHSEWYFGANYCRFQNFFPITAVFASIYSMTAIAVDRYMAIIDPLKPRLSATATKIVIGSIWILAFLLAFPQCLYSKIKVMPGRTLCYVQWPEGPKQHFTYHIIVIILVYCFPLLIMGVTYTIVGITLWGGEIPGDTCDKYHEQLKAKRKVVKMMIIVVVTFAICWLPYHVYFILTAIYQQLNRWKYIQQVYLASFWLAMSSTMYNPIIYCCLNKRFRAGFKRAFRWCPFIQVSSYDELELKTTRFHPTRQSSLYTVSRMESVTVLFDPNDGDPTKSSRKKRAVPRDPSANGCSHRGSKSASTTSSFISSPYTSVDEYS
bovine Gamma-Aminobutyric Acid Type A Receptor BDZ, alpha 5 site (GABARa5), GABRA5 (gene 523515), sequence (Q08E50 whole entry, looked up): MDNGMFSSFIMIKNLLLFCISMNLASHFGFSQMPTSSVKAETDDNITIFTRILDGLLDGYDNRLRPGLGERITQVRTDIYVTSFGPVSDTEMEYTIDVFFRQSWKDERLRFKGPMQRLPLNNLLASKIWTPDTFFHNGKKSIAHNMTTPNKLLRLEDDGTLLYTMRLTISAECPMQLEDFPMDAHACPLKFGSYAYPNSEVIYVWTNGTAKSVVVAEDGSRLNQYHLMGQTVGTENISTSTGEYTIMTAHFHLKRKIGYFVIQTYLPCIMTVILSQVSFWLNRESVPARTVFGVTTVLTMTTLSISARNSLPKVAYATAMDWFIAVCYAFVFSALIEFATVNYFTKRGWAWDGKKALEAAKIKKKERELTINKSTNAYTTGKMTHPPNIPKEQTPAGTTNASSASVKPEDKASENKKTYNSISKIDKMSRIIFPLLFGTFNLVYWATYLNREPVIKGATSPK
human Constitutive Androstane Receptor (CAR), NR1I3 (gene 9970), sequence (Q14994 whole entry, looked up): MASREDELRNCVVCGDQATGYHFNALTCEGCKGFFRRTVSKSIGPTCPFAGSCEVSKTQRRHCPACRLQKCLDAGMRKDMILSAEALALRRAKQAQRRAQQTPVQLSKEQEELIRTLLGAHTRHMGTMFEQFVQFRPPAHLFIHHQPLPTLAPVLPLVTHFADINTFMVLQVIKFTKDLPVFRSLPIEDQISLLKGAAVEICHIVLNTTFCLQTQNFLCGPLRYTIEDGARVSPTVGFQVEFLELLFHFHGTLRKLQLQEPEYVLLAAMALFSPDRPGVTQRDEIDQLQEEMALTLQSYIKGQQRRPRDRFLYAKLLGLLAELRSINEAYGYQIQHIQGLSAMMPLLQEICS

As to `OC(Cn1cncn1)(Cn1cncn1)c1ccc(F)cc1F`, the call in [1] was inactive.
`OC(CCl)CCl`: the AC50 in test [2] is 4.96 µM (active).
As to `c1ccc(C(O[C@@H]2CCCN(CCc3ccc4c(c3)OCO4)C2)c2ccccc2)cc1`, the AC50 in the test with Adra2b (gene 24174) was 7.75 µM (active); in test [1], 6.18 µM (active); in [3] it was 14.6 µM (active); in [5] it was 2.71 µM (active); in test [6] it was 6.43 µM (active); in [7], 0.832 µM (active). Moreover, the molecule was called inactive in [4] and in [8].
Turning to `OCCOCCOCCO`, the outcome in [9] and in [10] was inactive.
Consider `OCC(CO)(CO)CO`, for which the outcome in test [11] and in test [12] was inactive.
`COc1cc(C(C)C)c2c(c1)S(=O)(=O)N(COc1cc(=O)n3cccc(OCCN4CCCCC4)c3n1)C2=O`: the AC50 is 2.98 µM (active) in the test with Adra2b (gene 24174), 8.62 µM (active) in test [1] and 4.01 µM (active) in test [7]. Moreover, the result in test [4] and in test [10] was inactive.
As to `C=CCc1cc(S(=O)(=O)c2ccc(O)c(CC=C)c2)ccc1O`, the AC50 in test [1] was 16.1 µM (active); in [5] it was 13.1 µM (active); in test [6] it was 8.51 µM (active); in [7], 22.5 µM (active).
Take `O=C(O)c1cccc(C(=O)O)c1`: in the test on NCBI gene 24521, the result was inactive.
Take `O=C1CN(N=Cc2ccc([N+](=O)[O-])o2)C(=O)N1`: the result in [9] and in [13] was inactive.
As to `CCCCCCCCN(C)C`, the result in the test with Adra2b (gene 24174) was inactive.
For `CCOc1ccc2[nH]cc(C(=O)NCc3ccccc3)c(=O)c2n1`, in test [8], the AC50 is 0.0253 µM (active). The result in test [2] was inactive.
With `CCCC(CCC)C(=O)O`, the molecule was called inactive in [2].
`CCCCCCCCCC`: the molecule was called inactive (with Adra2b (gene 24174); in [11]; in [4]; in test [7]; in [9]; in test [15]). Moreover, the AC50 was 2.19 µM (active) in [3] and 25 µM (active) in [14].
`Cc1ncc([C@@H](CCCCCCc2ccc3c(n2)NCCC3)CC(=O)O)cn1`: the AC50 in test [5] is 25 µM (active).
Turning to `COCc1nnc(-c2ccc[n+]([O-])c2)n1-c1c(Cl)c(Cl)cc2[nH]c(=O)c(=O)[nH]c12`, the AC50 in [9] was 12.6 µM (active).
With `O=C(O)[C@H](O)[C@@H](O)C(=O)O`, the molecule was classed as inactive in the test with NCBI gene 24521.
For `CCc1cccc(CC)c1N`, the call in test [9] was inactive.
On to `CC[C@H](C)C(=O)O[C@H]1C[C@H](O)C=C2C=C[C@H](C)[C@H](CC[C@@H](O)C[C@@H](O)CC(=O)O)[C@H]21`, for which the molecule was classed as inactive in test [16].
On to `CCCOc1ccc(S(=O)(=O)N2CCN(CC)CC2)cc1-c1nc2c(CC)n(Cc3ccccn3)nc2c(=O)[nH]1`, for which the concentration at half-maximal activity (AC50) in [17] is 12.6 µM (active). The result in test [8] was inactive.
Consider `CCCCN1C(=O)[C@@H]([C@H](O)C2CCCCC2)NC(=O)C12CCN(Cc1ccc(Oc3ccc(C(=O)O)cc3)cc1)CC2`, for which, in [11], the molecule was classed as inactive.

As usually defined, the AC50 is the midpoint of the concentration-response curve, whichever way the signal moves.

Source of the values: PubChem BioAssay (EPA / NIEHS).
